Source: PubChem
Most compounds without a hit are left out; they make up all but 4.6% or so of the library.
LASV entry inh: qHTS for Inhibitors of binding or entry into cells for Lassa Virus; Lassa virus pseudotype entry inhibition, cell reporter; Potency, µM (top dose mostly 37.9 µM), for the others: at the highest dose activity change, negative = inhibition, most hits filed as inhibitors; 1.2% of 300,000 active; AID 540256, 2011; calls by dose curve; tested in HEK293 cells; also: nearly all actives have a fitted effect of over 50% in size
Vaccinia mCherry: qHTS for Stage-Specific Inhibitors of Vaccinia Orthopoxvirus: mCherry Reporter Primary qHTS. Vaccinia virus mCherry reporter infection, fluorescence. Potency, µM (highest dose often 36.5 µM), for the others: at the top dose activity change, negative = inhibition, most hits filed as inhibitors. 0.63% of 310,000 active; calls by dose curve; tested in A549 cells; also: nearly all actives have a fitted effect of over 35% in size
VACV Venus inh: qHTS for Stage-Specific Inhibitors of Vaccinia Orthopoxvirus: Venus Reporter Primary qHTS. Vaccinia virus Venus reporter expression, fluorescence. Potency, µM (titrated, usually from 36.5 µM), for the others: at the highest dose activity change, negative = inhibition, hits mostly inhibitors. 0.46% of 330,000 active; calls by dose curve; tested in A549 cells; also: nearly all actives have a fitted effect of over 30% in size
Marburg entry inh: qHTS for inhibitors of binding or entry into cells for Marburg Virus. 1.8% of 300,000 active. Marburg virus pseudotyped entry inhibition, cell reporter. AID 540276, 2011. Potency, µM (titrated, usually from 37.8 µM), without a hit: top-dose activity change, negative = inhibition, actives largely listed as inhibitors; calls by dose curve; tested in HEK293 cells
HCV inhibitor: qHTS Assay for Inhibitors of Hepatitis C Virus (HCV) | Huh7.5.1 HCVcc-Cre infection, luciferase reporter, 44 h | Potency, µM (series often up to 41.8 µM), inactives show at the top dose activity change, negative = inhibition, usual class: inhibitors | 3.4% of 340,000 active; active = well fitted inhibition curve with a large enough effect; inconclusive = small, poorly fitted or top-dose-only effect, or another doubt; inactive = no such curve, though single readings can be large or run the other way
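Luciferase read-out (15 sec integration) after a 15 min room-temperature substrate step quantifies HCVcc-Cre infection. Cells, 1,000 per well, had compound added 4 h post-plating, then virus at ~0.5 moi, and were cultured 44 h.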
Numbers without * were called inactive; i = inactive; ? = inconclusive; · = not tested or not shown; [ ] = another dose, or the depositor's remark. % is scaled to controls: 0 for no effect and ±100 for the full control effect; potency is read from the fitted curve at half-maximal effect.

SMILES	LASV entry inh	Vaccinia mCherry	VACV Venus inh	Marburg entry inh	HCV inhibitor
Fc1ccc(-c2cnn3c(-c4cccs4)ccnc23)cc1	10µM*	-6%	-1%	?	?
CCN(CC)S(=O)(=O)c1ccc(N2CCOCC2)c(NC(=O)CC(C)(C)C)c1	·	·	·	·	-2%
CCn1c(=O)c(C(=O)CN(C)Cc2ccc(F)cc2)c(N)n(Cc2ccccc2)c1=O	-34%	-3%	-10%	10µM*	14%
Cc1ccc2nc(-c3cccs3)c(Nc3c(C)cccc3C)n2c1	-2%[46.1 µM]	-24%	-15%	7.1µM*	·
C[n+]1ccccc1/C=C/c1ccc([N+](=O)[O-])cc1	8%[46.1 µM]	?	-28%	2%[46.1 µM]	10µM*
Cc1ccc(NC(=O)Cn2cnc3sc(C)c(S(=O)(=O)N4CCN(c5ncccn5)CC4)c3c2=O)cc1F	-6%[46.1 µM]	-8%	-4%	30%[46.1 µM]	·
O=C(CCc1ccccc1)NCC(=O)N/N=C/c1ccc2c(c1)OCO2	2%	i	-7%	?	12%
CCOC(=O)C1(CCCc2ccccc2)CCN(C(=O)c2cncs2)CC1	?	-11%	-17%	-25%[46.1 µM]	-26%
O=C(CN1C(=O)COc2ccc(S(=O)(=O)NC3CCCC3)cc21)NCc1ccccc1Cl	-3%[46.1 µM]	-1%	-4%	·	·
Cc1cccc(NC(=O)C(=O)NCC(c2ccc3c(c2)OCO3)N2CCOCC2)c1C (configuration not stated)	17%[46.1 µM]	-11%	-12%	·	·
COc1ccc(CN(C)C(=O)c2cccc(NC(=O)CC3SC(N4CCCCC4)=NC3=O)c2)c(OC)c1 (configuration not stated)	7.1µM*	?	-22%	10µM*	8.9µM*
Fc1ccccc1-c1nnc2ccc3ccccc3n12	9%[46.1 µM]	i	-16%	2%[46.1 µM]	-8%
COc1ccccc1CCC(=O)Nc1ccc2c(c1)CN(CCCn1cccn1)CC2	·	·	·	·	-23%
COc1cc(CNCc2ccco2)ccc1OCc1ccccc1	-18%	0%	-7%	?	11µM*
CCN1C(=O)[C@H]2[C@H]3[C@H](O)[C@H](O)C/C(=N\NC(=O)OCc4ccccc4)[C@@H]3CC[C@H]2C1=O	·	·	·	-8%[14.2 µM]	·
COc1ccc(CN2CCN(CC(O)Cn3c4ccccc4c4ccccc43)CC2)cc1 (configuration not stated)	-2%	·	·	-1%	11µM*
O=C(NCC1CCCO1)C(c1ccc(F)cc1)N(C(=O)Cn1nnc(-c2ccc(F)cc2)n1)c1cccc(O)c1 (configuration not stated)	-1%	i	-14%	10µM*	-26%
CCCCCCCCCCCCCCCCCCNc1ccn(C2OC(COP(=O)(O)OCC3OC(n4cc(F)c(=O)[nH]c4=O)CC3O)C(O)C2O)c(=O)n1 (configuration not stated)	?	0.32µM*	?	?	?
COCCCNC(=O)CCCN1C(=O)CCn2nc(-c3cn(C)c4ccccc34)cc21	-4%[46.1 µM]	-8%	0%	·	·
CN(c1ccccc1)S(=O)(=O)c1ccc(Cl)c(C(=O)Nc2ccc(N3CCOCC3)cc2)c1	?	-13%	-15%	3%[46.1 µM]	16µM*
FC(F)(F)c1cc(-c2ccccc2)nc(N2CCCCC2)n1	-2%	·	-7%	-2%	-23%
Cc1ccc(-c2csc(NC(=O)c3ccc([N+](=O)[O-])o3)n2)cc1	?	?	?	?	14µM*
CC(=O)c1ccc(Oc2cc(C)nc(NCc3ccccc3)n2)cc1	?	-14%	-25%	?	13µM*
Cc1cncn1CCc1nc2c3ccccc3nc(SCC(=O)Nc3cccc(Cl)c3)n2n1	?	-13%	?	6.5µM*	?
COc1ccc(C(=O)Nc2ccc(Cl)c(S(=O)(=O)Nc3ccccc3OC)c2)cc1	?	?	?	2.8µM*	?
SMILES	LASV entry inh	Vaccinia mCherry	VACV Venus inh	Marburg entry inh	HCV inhibitor
Cc1ccn2c(Nc3ccccc3C)c(-c3ccccn3)nc2c1	?	7.9µM*	?	?	4µM*
CCc1ccc(NC(=O)CCn2nc(-c3ccccc3OC)c3c(C)cc(C)nc32)cc1	?	-19%	-10%	?	·
NC(=O)c1ccccc1NC(=O)c1ccccc1Cl	·	-1%	-1%	·	15%
Cc1cc(C)cc(NC(=O)C(Cc2ccccc2)NS(=O)(=O)c2ccc3c(c2)CCC(=O)N3)c1 (configuration not stated)	3%[46.1 µM]	-1%	9%	3%[46.1 µM]	·
Oc1ccc(Nc2nc(-c3ccccc3O)nc3ccccc23)cc1	·	·	·	·	11µM*
CC1(C)Cc2c(C#N)c(N3CCN(C(=O)c4ccccc4Cl)CC3)nc(-c3ccco3)c2CS1	?	·	-7%	-26%	?
COCCN1CCc2nc(SCC(=O)Nc3ccc(Br)cc3)[nH]c(=O)c2C1	2%[46.1 µM]	-13%	2%	2%[46.1 µM]	·
CCOc1ccc(/C=C/c2ccnc3ccccc23)cc1OCC	·	-17%	-14%	·	·
COc1cc(OC)c(NC(=O)c2cc3c(=O)oc4ccc(C)cc4c3s2)cc1Cl	-1%[46.1 µM]	-19%	-21%	3%[46.1 µM]	·
CCOc1cc(C(=O)Nc2cc3c(cc2N2CCCC2)n(C)c(=O)c(=O)n3C)cc(OCC)c1OCC	15%[46.1 µM]	-15%	-11%	-8%[46.1 µM]	·
CC(NC(=O)C1CCOCC1)c1nnc2n1CCN(Cc1ccc3ccccc3c1)CC2 (configuration not stated)	·	-15%	-2%	·	·
COc1cc2c(cc1OC)C1(Nc3c-2c(-c2ccccc2)nn3-c2ccccc2)C(=O)Nc2ccccc21 (configuration not stated)	-25%	-28%	?	?	13µM*
CCN1C(=O)c2ccccc2Sc2ccc(C(=O)NCCCN3CCCCC3)cc21	·	-12%[7.34 µM]	-6%[7.34 µM]	·	?
Cc1ccc(C(C)C)c(OCC(=O)Nc2nc3c(s2)CCCC3)c1	3.2µM*	-13%	8%	?	·
O=C(NCC1CCCO1)C(c1ccc(F)cc1)N(Cc1ccc(F)cc1)C(=O)Cn1nnc(-c2cccs2)n1 (configuration not stated)	0%	-1%	-19%	14%	2.5µM*
Cc1c(C)n(Cc2ccccc2)c2ncnc(NN)c12	·	·	·	·	11µM*
COc1ccc(N/C(C)=C/C(=O)c2ccccc2)cc1	18%	i	-15%	3%	10µM*
Clc1ccc(N2C[C@H]3CC[C@@H](C2)N3)nn1	·	·	·	-1%	·
Cc1ccc(C(=O)c2cn(Cc3cc(C)ccc3C)c3nc(C)ccc3c2=O)cc1	?	-6%	-18%	7.1µM*	·
